Source: PubChem BioAssay (EPA / NIEHS)
Active and inactive are the calls of the source. How the source made its calls: active means hit-call score of the fitted dose curve at least 0.9, where 1 is the maximum; inactive means score below 0.9.

Test: Tanguay_ZF_120hpf_AXIS: Oregon State University Tanguay Lab 120 Hour Post-fertilization zebrafish Assay for Axial Malformation (AID 2284398)
Procedure, shortened: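 Dechorionated 5D wild-type zebrafish embryos exposed statically, one per well, from 6 to 120 hpf at 28C, 0.64% DMSO. Axial malformation scored as present/absent by brightfield microscopy at 120 hpf; dead embryos not scored.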

| Structure (SMILES) | outcome | AC50 |
| --- | --- | --- |
| O=P(O)(O)OCCC(F)(F)C(F)(F)C(F)(F)C(F)(F)C(F)(F)C(F)(F)F | inactive |  |
| NC(=O)C(F)(F)C(F)(F)C(F)(F)C(F)(F)F | inactive |  |
| FC(F)(F)C(F)(F)C(F)(F)C(F)(F)C(F)(F)CCI | inactive |  |
| O=C(O)C(F)(F)C(F)(F)C(F)(F)C(F)(F)C(F)(F)C(F)(F)C(F)(F)C(F)(F)Cl |  | 37.2 µM (active) |
| FC(F)(F)C(F)(F)C(F)(F)C(F)(F)C(F)(F)C(F)(F)C(F)(F)C(F)(F)F | inactive |  |
| OCC(F)(F)C(F)(F)C(F)(F)C(F)F | inactive |  |
| FC(F)(F)C(F)(F)C(F)(F)C(F)(F)CCI | inactive |  |
| FC(F)(F)C(F)(F)C(F)(F)C(F)(F)C(F)(F)C(F)(F)C(F)(F)C(F)(F)CCS | inactive |  |
| FC(F)(F)C(F)(F)C(F)(F)C(F)(F)C(F)(F)C(F)(F)CC1CO1 (stereo unspecified) | inactive |  |
| O=C(O)C(F)(OC(F)(F)C(F)(OC(F)(F)C(F)(OC(F)(F)C(F)(F)C(F)(F)F)C(F)(F)F)C(F)(F)F)C(F)(F)F (stereo unspecified) | inactive |  |
| O=C(O)C(F)(OC(F)(F)C(F)(OC(F)(F)C(F)(F)C(F)(F)F)C(F)(F)F)C(F)(F)F (stereo unspecified) | inactive |  |
| O=C(O)C(F)(F)C(F)(F)C(F)(F)C(F)(F)F | inactive |  |
| N=C(N)C(F)(F)C(F)(F)C(F)(F)C(F)(F)C(F)(F)C(F)(F)C(F)(F)F | inactive |  |
| CC(C)(C)C(=O)CC(=O)C(F)(F)C(F)(F)C(F)(F)F | inactive |  |
| C=CC(=O)OCC(F)(F)C(F)(F)C(F)(F)C(F)(F)COC(=O)C=C | inactive |  |
| O=C(O)C(F)(F)C(F)(F)C(F)F | inactive |  |
| Cc1ccc(S(=O)(=O)OCC(F)(F)C(F)(F)C(F)(F)C(F)(F)C(F)(F)C(F)F)cc1 | inactive |  |

Test: Tanguay_ZF_120hpf_MORT: Oregon State University Tanguay Lab 120 Hour Post-fertilization zebrafish Assay for Mortality (AID 2284399)
Procedure, shortened: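 Dechorionated wild-type Tropical 5D zebrafish embryos, one per well from 6 hpf, static exposure to 120 hpf at 28C in sealed dark plates, 0.64% DMSO final. Mortality scored as binary by brightfield at 24 and 120 hpf.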

| Structure (SMILES) | AC50 | outcome |
| --- | --- | --- |
| O=P(O)(O)OCCC(F)(F)C(F)(F)C(F)(F)C(F)(F)C(F)(F)C(F)(F)F | 18.7 µM (active) |  |
| NC(=O)C(F)(F)C(F)(F)C(F)(F)C(F)(F)F |  | inactive |
| FC(F)(F)C(F)(F)C(F)(F)C(F)(F)C(F)(F)CCI |  | inactive |
| O=C(O)C(F)(F)C(F)(F)C(F)(F)C(F)(F)C(F)(F)C(F)(F)C(F)(F)C(F)(F)Cl |  | inactive |
| FC(F)(F)C(F)(F)C(F)(F)C(F)(F)C(F)(F)C(F)(F)C(F)(F)C(F)(F)F |  | inactive |
| OCC(F)(F)C(F)(F)C(F)(F)C(F)F |  | inactive |
| FC(F)(F)C(F)(F)C(F)(F)C(F)(F)CCI |  | inactive |
| FC(F)(F)C(F)(F)C(F)(F)C(F)(F)C(F)(F)C(F)(F)C(F)(F)C(F)(F)CCS |  | inactive |
| FC(F)(F)C(F)(F)C(F)(F)C(F)(F)C(F)(F)C(F)(F)CC1CO1 (stereo unspecified) |  | inactive |
| O=C(O)C(F)(OC(F)(F)C(F)(OC(F)(F)C(F)(OC(F)(F)C(F)(F)C(F)(F)F)C(F)(F)F)C(F)(F)F)C(F)(F)F (stereo unspecified) |  | inactive |
| O=C(O)C(F)(OC(F)(F)C(F)(OC(F)(F)C(F)(F)C(F)(F)F)C(F)(F)F)C(F)(F)F (stereo unspecified) |  | inactive |
| O=C(O)C(F)(F)C(F)(F)C(F)(F)C(F)(F)F |  | inactive |
| N=C(N)C(F)(F)C(F)(F)C(F)(F)C(F)(F)C(F)(F)C(F)(F)C(F)(F)F |  | inactive |
| CC(C)(C)C(=O)CC(=O)C(F)(F)C(F)(F)C(F)(F)F |  | inactive |
| C=CC(=O)OCC(F)(F)C(F)(F)C(F)(F)C(F)(F)COC(=O)C=C | 17.5 µM (active) |  |
| O=C(O)C(F)(F)C(F)(F)C(F)F |  | inactive |
| Cc1ccc(S(=O)(=O)OCC(F)(F)C(F)(F)C(F)(F)C(F)(F)C(F)(F)C(F)F)cc1 |  | inactive |

Test: Tanguay_ZF_120hpf_EDEM: Oregon State University Tanguay Lab 120 Hour Post-fertilization zebrafish Assay for Edema Malformation (AID 2284400)
Procedure, shortened: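 Dechorionated Tropical 5D wild-type embryos, one per well, statically exposed from 6 to 120 hpf at 28C in 0.64% DMSO. Edema scored present/absent by brightfield microscopy at 120 hpf; dead embryos not scored; fit versus DMSO.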

| Structure (SMILES) | outcome | AC50 |
| --- | --- | --- |
| O=P(O)(O)OCCC(F)(F)C(F)(F)C(F)(F)C(F)(F)C(F)(F)C(F)(F)F | inactive |  |
| NC(=O)C(F)(F)C(F)(F)C(F)(F)C(F)(F)F | inactive |  |
| FC(F)(F)C(F)(F)C(F)(F)C(F)(F)C(F)(F)CCI | inactive |  |
| O=C(O)C(F)(F)C(F)(F)C(F)(F)C(F)(F)C(F)(F)C(F)(F)C(F)(F)C(F)(F)Cl |  | 37.2 µM (active) |
| FC(F)(F)C(F)(F)C(F)(F)C(F)(F)C(F)(F)C(F)(F)C(F)(F)C(F)(F)F | inactive |  |
| OCC(F)(F)C(F)(F)C(F)(F)C(F)F | inactive |  |
| FC(F)(F)C(F)(F)C(F)(F)C(F)(F)CCI | inactive |  |
| FC(F)(F)C(F)(F)C(F)(F)C(F)(F)C(F)(F)C(F)(F)C(F)(F)C(F)(F)CCS | inactive |  |
| FC(F)(F)C(F)(F)C(F)(F)C(F)(F)C(F)(F)C(F)(F)CC1CO1 (stereo unspecified) | inactive |  |
| O=C(O)C(F)(OC(F)(F)C(F)(OC(F)(F)C(F)(OC(F)(F)C(F)(F)C(F)(F)F)C(F)(F)F)C(F)(F)F)C(F)(F)F (stereo unspecified) | inactive |  |
| O=C(O)C(F)(OC(F)(F)C(F)(OC(F)(F)C(F)(F)C(F)(F)F)C(F)(F)F)C(F)(F)F (stereo unspecified) | inactive |  |
| O=C(O)C(F)(F)C(F)(F)C(F)(F)C(F)(F)F | inactive |  |
| N=C(N)C(F)(F)C(F)(F)C(F)(F)C(F)(F)C(F)(F)C(F)(F)C(F)(F)F | inactive |  |
| CC(C)(C)C(=O)CC(=O)C(F)(F)C(F)(F)C(F)(F)F | inactive |  |
| C=CC(=O)OCC(F)(F)C(F)(F)C(F)(F)C(F)(F)COC(=O)C=C | inactive |  |
| O=C(O)C(F)(F)C(F)(F)C(F)F | inactive |  |
| Cc1ccc(S(=O)(=O)OCC(F)(F)C(F)(F)C(F)(F)C(F)(F)C(F)(F)C(F)F)cc1 | inactive |  |
